# “And” between values parts separate entries of the source, which are not always exact repeats. Equal values may be shown once. Inconclusive results are not listed. Entries that show only a call come without a potency. Where a structure was tested more than once in an assay, its records may differ in their call. The source made the active and inactive calls. Unless noted, calls follow the shape of the dose curve; as a rule, active = well fitted curve in the direction sought with a large enough effect in the repeat runs; inconclusive = weak or mixed curves; inactive = no such curve, though single readings can be large; an effect the other way counts as inactive or inconclusive.
# Legend:
# [1] = molecular target: Progesterone receptor (Homo sapiens) (UniProt P06401); assay: qHTS assay to identify small molecule agonists of the progesterone receptor (PR) signaling pathway (AID 1346784; calls by dose curve; also: nearly all actives have a fitted effect of over 30% in size)
# Chain of Progesterone receptor (Homo sapiens) (P06401 whole entry, looked up): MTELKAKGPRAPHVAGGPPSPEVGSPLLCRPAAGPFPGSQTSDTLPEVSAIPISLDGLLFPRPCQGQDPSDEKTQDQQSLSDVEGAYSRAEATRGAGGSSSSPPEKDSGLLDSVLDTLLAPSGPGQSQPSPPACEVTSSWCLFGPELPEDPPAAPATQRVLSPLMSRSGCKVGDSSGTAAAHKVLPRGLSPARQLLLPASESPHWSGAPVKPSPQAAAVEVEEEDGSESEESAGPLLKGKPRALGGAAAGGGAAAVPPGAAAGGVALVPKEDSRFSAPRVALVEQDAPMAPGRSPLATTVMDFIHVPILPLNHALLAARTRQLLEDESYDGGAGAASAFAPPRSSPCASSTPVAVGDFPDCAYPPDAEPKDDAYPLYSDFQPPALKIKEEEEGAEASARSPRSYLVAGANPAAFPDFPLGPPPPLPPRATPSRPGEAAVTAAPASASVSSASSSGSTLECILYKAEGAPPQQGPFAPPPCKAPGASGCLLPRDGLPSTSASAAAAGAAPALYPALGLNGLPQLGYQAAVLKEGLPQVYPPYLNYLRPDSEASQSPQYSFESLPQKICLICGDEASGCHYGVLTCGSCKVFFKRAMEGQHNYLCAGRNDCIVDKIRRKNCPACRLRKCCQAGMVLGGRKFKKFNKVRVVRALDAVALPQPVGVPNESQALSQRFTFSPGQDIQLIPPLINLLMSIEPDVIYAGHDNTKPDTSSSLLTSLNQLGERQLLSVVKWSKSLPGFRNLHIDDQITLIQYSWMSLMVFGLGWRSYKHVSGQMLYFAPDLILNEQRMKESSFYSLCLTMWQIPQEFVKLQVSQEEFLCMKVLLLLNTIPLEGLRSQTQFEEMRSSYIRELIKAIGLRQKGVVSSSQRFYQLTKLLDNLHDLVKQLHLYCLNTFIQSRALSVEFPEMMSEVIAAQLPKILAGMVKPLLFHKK
# Procedure, shortened: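 Agonist qHTS: compounds pinned onto 3,000 PR-UAS-bla HEK 293T cells per well in charcoal-stripped serum medium, 16hr at 37C, then beta-lactamase activity measured by LiveBLAzer FRET fluorescence after 2 hours at room temperature.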
# [2] = qHTS assay to identify small molecule agonists of the progesterone receptor (PR) signaling pathway - cell viability counter screen (AID 1346799; calls by dose curve; also: nearly all actives have a fitted effect of over 45% in size; also: potency is read from the fitted curve at half-maximal effect)
# Procedure, shortened: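 Cytotoxicity measured by CellTiter-Glo luminescence (30 min, RT) in the same wells as the PR beta-lactamase agonist read. Those HEK293T cells had 16 h compound treatment at 37 C in 2% charcoal-stripped FBS medium.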
# [3] = qHTS assay to identify small molecule antagonists of the TGF-beta/Smad signaling pathway - cell viability counter screen (AID 1346824); also: nearly all actives have a fitted effect of over 50% in size; also: potency is read from the fitted curve at half-maximal effect
# Procedure, shortened: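 SBE-bla HEK 293T cells were plated overnight at 37 C, then given compounds in DMSO plus TGF-beta1 (added as 0.25 ng/mL solution) for 5 hr. After the bla read, CellTiter-Glo was added to the same wells and luminescence read after 30 min at room temperature.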
# [4] = qHTS assay to identify small molecule agonists of the TGF-beta/Smad signaling pathway - cell viability counter screen (AID 1346829); also: nearly all actives have a fitted effect of over 45% in size; also: potency is read from the fitted curve at half-maximal effect
# Procedure, shortened: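 Same-well cytotoxicity: CellTiter-Glo added after the 2 hr room-temperature beta-lactamase substrate step, luminescence measured 30 min later; cells had 5 hr of compound at 37 C.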
# [5] = qHTS assay to identify small molecule agonists of the TGF-beta/Smad signaling pathway (AID 1346859; active = well fitted activation curve with a large enough effect in the signal ratio in the repeat runs, not every such curve was filed as active; the % refers to the signal ratio; also: series mostly up to about 77 µM)
# Procedure, shortened: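 Fluorescence (ex 405 nm; em 460 and 530 nm) was read 2 h after LiveBLAzer FRET substrate at RT. The preceding compound treatment of overnight-plated SBE-bla HEK293T cells lasted 5 h at 37 C.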
# [6] = molecular target: Thyrotropin-releasing hormone receptor (Homo sapiens) (UniProt P34981); assay: qHTS assay to identify small molecule antagonists of the thyrotropin-releasing hormone receptor (TRHR) signaling pathway (AID 1346877; active = well fitted inhibition curve with a large enough effect in the repeat runs, not every such curve was filed as active; also: potency is read from the fitted curve at half-maximal effect)
# Chain of Thyrotropin-releasing hormone receptor (Homo sapiens) (P34981 whole entry, looked up): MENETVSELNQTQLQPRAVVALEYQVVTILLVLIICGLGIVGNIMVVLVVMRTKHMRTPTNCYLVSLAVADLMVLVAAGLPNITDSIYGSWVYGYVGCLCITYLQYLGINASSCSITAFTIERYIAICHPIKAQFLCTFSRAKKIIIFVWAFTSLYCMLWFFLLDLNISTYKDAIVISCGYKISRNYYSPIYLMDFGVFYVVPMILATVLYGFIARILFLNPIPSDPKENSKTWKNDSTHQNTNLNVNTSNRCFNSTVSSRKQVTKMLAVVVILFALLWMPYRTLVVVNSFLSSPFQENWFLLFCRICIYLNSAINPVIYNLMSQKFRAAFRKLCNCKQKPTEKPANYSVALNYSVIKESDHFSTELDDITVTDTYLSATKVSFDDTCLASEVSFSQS
# Procedure, shortened: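 TRHR-expressing HEK293 cells loaded with calcium dye for 2 h at 37 C; compounds pre-incubated 5 min at room temperature before TRH challenge at 1 nM final. Intracellular calcium fluorescence read kinetically for 3 min; 15 concentrations in triplicate.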
# [7] = molecular target: Thyrotropin-releasing hormone receptor (Homo sapiens) (UniProt P34981); assay: qHTS assay to identify small molecule agonists of the thyrotropin-releasing hormone receptor (TRHR) signaling pathway (AID 1346891; calls by dose curve; also: potency is read from the fitted curve at half-maximal effect; as to activation: series mostly up to about 58 µM)
# Procedure, shortened: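 Agonist-mode intracellular calcium readout: kinetic fluorescence over 3 min at 1 s intervals after compound addition to TRHR-HEK293 cells (18 h seeded, 2 h dye-loaded at 37 C). Fifteen concentrations, triplicates.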
# [8] = Human pregnane X receptor (PXR) small molecule agonists, qHTS cell viability counter screen (AID 1346977); also: nearly all actives have a fitted effect of over 50% in size; also: potency is read from the fitted curve at half-maximal effect
# Procedure, shortened: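 Same-well viability read: CellTiter-Fluor added after 23 hr compound exposure, fluorescence measured 1 hr later. Cells were PXR-Luc HepG2 seeded at 2,000/well in 5% charcoal-stripped FBS medium, rested 5 hr before dosing at 37 C.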
# [9] = Caspase-3/7 induction in HepG2 cells by small molecules, qHTS assay (AID 1346978); also: nearly all actives have a fitted effect of over 15% in size; also: potency is read from the fitted curve at half-maximal effect
# Procedure, shortened: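 Wild-type HepG2 cells (2,000/well) were settled 5 h at 37 C, 5% CO2, then exposed to compounds in DMSO for 17 h. Caspase-3/7 activity was read by luminescence 30 min after adding Caspase-Glo 3/7 reagent at room temperature.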
# [10] = Caspase-3/7 induction in CHO-K1 cells by small molecules, qHTS cell viability counter screen (AID 1346979); also: nearly all actives have a fitted effect of over 35% in size; also: potency is read from the fitted curve at half-maximal effect
# Procedure, shortened: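 Cytotoxicity counter screen: CellTiter-Fluor added to compound-treated wild-type CHO-K1 cells at 16 h (37C, 5% CO2), fluorescence measured 1 h later; same wells as caspase-3/7 measurement.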
# [11] = Caspase-3/7 induction in HepG2 cells by small molecules, qHTS cell viability counter screen (AID 1346981); also: nearly all actives have a fitted effect of over 30% in size; also: potency is read from the fitted curve at half-maximal effect
# Procedure, shortened: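 Wild-type HepG2 cells, 2,000/well, settled 5 hr at 37 C, 5% CO2 before compound addition. Viability read by CellTiter-Fluor fluorescence, reagent added after 16 hr compound exposure, then 1 hr at 37C, in the same wells as the caspase read.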
# [12] = molecular target: Nuclear receptor subfamily 1 group I member 2 (Homo sapiens) (UniProt O75469); assay: Human pregnane X receptor (PXR) small molecule agonists, qHTS assay (AID 1346982); also: nearly all actives have a fitted effect of over 35% in size; also: potency is read from the fitted curve at half-maximal effect
# Chain of Nuclear receptor subfamily 1 group I member 2 (Homo sapiens) (O75469 whole entry, looked up): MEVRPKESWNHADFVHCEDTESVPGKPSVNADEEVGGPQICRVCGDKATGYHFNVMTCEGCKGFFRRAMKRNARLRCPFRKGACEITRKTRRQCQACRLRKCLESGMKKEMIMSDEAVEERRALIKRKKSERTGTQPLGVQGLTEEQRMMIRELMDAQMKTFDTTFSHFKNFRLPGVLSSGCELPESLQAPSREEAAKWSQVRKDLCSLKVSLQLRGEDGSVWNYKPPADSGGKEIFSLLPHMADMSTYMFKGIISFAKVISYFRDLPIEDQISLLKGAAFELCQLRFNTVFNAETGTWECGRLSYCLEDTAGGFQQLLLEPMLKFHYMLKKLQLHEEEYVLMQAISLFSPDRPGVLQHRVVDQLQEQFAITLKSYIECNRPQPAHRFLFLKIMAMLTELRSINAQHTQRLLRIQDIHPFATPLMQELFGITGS
# Procedure, shortened: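 PXR-Luc HepG2 reporter cells (CYP3A4-driven luciferase) in 5% charcoal-stripped FBS medium, plated 5 h before compound addition, then treated 24 h at 37C. Luciferase read by ONE-Glo luminescence after 30 min at room temperature.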
# [13] = molecular target: Acetylcholinesterase (Homo sapiens) (UniProt P22303); assay: Acetylcholinesterase (AChE) small molecule antagonists: enzyme-based qHTS assay (AID 1347397; calls by dose curve; also: nearly all actives have a fitted effect of over 55% in size; also: potency is read from the fitted curve at half-maximal effect); details: Potency: AChE enzyme activity inhibition
# Chain of Acetylcholinesterase (Homo sapiens) (P22303 whole entry, looked up): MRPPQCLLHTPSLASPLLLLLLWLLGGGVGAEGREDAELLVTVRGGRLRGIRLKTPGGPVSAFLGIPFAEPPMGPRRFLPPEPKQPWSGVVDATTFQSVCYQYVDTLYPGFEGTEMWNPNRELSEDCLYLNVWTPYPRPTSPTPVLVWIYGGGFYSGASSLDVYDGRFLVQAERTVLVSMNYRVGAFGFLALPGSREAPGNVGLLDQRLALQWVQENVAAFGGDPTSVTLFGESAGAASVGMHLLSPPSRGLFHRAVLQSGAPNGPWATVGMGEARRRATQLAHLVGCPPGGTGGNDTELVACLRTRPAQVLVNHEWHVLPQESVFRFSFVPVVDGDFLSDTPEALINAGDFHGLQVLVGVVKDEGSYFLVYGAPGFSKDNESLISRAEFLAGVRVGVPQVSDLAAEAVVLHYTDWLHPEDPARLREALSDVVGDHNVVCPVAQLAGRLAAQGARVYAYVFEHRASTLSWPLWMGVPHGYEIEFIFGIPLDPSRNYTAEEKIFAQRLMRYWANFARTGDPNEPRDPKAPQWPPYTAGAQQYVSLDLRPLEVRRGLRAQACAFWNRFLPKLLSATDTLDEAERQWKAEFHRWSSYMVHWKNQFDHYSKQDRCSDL
# Procedure, shortened: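 Recombinant human AChE, dispensed at 50 mU/mL, was preincubated with Tox21 10K compounds or DMSO vehicle for 30 min at room temperature. DTNB plus acetylthiocholine was then added, and thiocholine was measured colorimetrically after a further 10 min.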
# [14] = molecular target: Progesterone receptor (Homo sapiens) (UniProt P06401); assay: qHTS assay to identify small molecule antagonists of the progesterone receptor (PR) signaling pathway (AID 1346795; active = well fitted inhibition curve with a large enough effect in the signal ratio in the repeat runs, not every such curve was filed as active; the % refers to the signal ratio; also: potency is read from the fitted curve at half-maximal effect)
# Procedure, shortened: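 Antagonist mode with agonist R5020 at 1 nM final and 16 hr incubation at 37C. Reporter was beta-lactamase driven by UAS in HEK293T (PR-UAS-bla), 2% charcoal-stripped serum; signal from LiveBLAzer FRET substrate, 2 hr at room temperature.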
# [15] = qHTS assay to identify small molecule antagonists of the progesterone receptor (PR) signaling pathway - cell viability counter screen (AID 1346798); also: nearly all actives have a fitted effect of over 50% in size; also: potency is read from the fitted curve at half-maximal effect
# Procedure, shortened: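 Cytotoxicity read as CellTiter-Glo luminescence (30 min, room temperature) in the same wells as the beta-lactamase readout. HEK293T PR-UAS-bla cells in charcoal-stripped 2% FBS received compound and R5020, then 16 h at 37C, 5% CO2.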
# [16] = Caspase-3/7 induction in CHO-K1 cells by small molecules, qHTS assay (AID 1346980); also: nearly all actives have a fitted effect of over 15% in size; also: potency is read from the fitted curve at half-maximal effect
# Procedure, shortened: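 Wild-type cells were seeded at 1,500 per well and settled 5 hr at 37 C, 5% CO2, then exposed to DMSO-dissolved compounds for 17 hr. Caspase-Glo 3/7 reagent was added, and luminescence was read after 30min at room temperature.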
# [17] = molecular target: Acetylcholinesterase (Homo sapiens) (UniProt P22303); assay: Acetylcholinesterase (AChE) small molecule antagonists: colormetric cell-based qHTS assay (AID 1347395; calls by dose curve; also: nearly all actives have a fitted effect of over 30% in size; also: potency is read from the fitted curve at half-maximal effect)
# Procedure, shortened: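 Colorimetric readout: DTNB quantifies thiocholine from acetylthiocholine hydrolysed by endogenous AChE of SH-SY5Y cells (2,000/well, plated overnight). Compound pretreatment 30 min, substrate incubation 90 min, both 37 C.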
Compound,Potency [1],Potency [2],Potency [3],Potency [4],outcome [5],Potency [6],Potency [7],Potency [8],Potency [9],Potency [10],Potency [11],Potency [12],Potency [13],Potency [14],Potency [15],Potency [16],Potency [17]
CCOP(=S)(OCC)Oc1cc(C)nc(N(CC)CC)n1,inactive,inactive,inactive,inactive,inactive,inactive,inactive,inactive,inactive,inactive,inactive,17.2 µM (active),inactive,,,,
COP(=S)(OC)Oc1ccc([N+](=O)[O-])c(C)c1,,,,,inactive,inactive,inactive,inactive,inactive,,inactive,inactive,inactive,6.11 µM (active),inactive,inactive,35.6 µM (active)
CC(=O)[O][Pb]([c]1ccccc1)([c]1ccccc1)[c]1ccccc1,,4.33 µM (active),4.9 µM (active),4.36 µM (active),,,,4.33 µM (active),2.43 µM (active),0.386 µM (active),10.9 µM (active),inactive,inactive,,4.33 µM (active),0.486 µM (active),inactive
N#Cc1sc2c(=O)c3ccccc3c(=O)c=2sc1C#N,,30.6 µM (active),,38.9 µM (active),,,inactive,9.69 µM (active),inactive,21.7 µM (active),21.7 µM (active),2.73 µM (active),inactive,,30.6 µM (active),inactive,
CN(C)c1ccc(N)cc1,,,inactive,,inactive,inactive,inactive,42.2 µM (active),inactive,42.2 µM (active),47.4 µM (active),8.42 µM (active),61.8 µM (active),,inactive,inactive,12.3 µM (active)
N#CC(C#N)=NNc1cccc(Cl)c1,,,,inactive,,inactive,inactive,3.86 µM (active),inactive,3.86 µM (active),24.3 µM (active),inactive,inactive,13.7 µM (active),,,inactive
Oc1cc(Cl)cc(Cl)c1,,,inactive,inactive,inactive,inactive,inactive,inactive,inactive,,inactive,69.3 µM (active),inactive,,,inactive,inactive
O.O.O.O.O.O.O=S(=O)([O-])[O-].[Ni+2],,,inactive,inactive,inactive,,,inactive,inactive,inactive,inactive,,,,inactive,inactive,
Oc1cccc(Cl)c1Cl,,27.4 µM (active),inactive,inactive,inactive,inactive,inactive,inactive,inactive,inactive,inactive,inactive,inactive,,,inactive,inactive
[F][Sn]([c]1ccccc1)([c]1ccccc1)[c]1ccccc1,,1.54 µM (active),1.38 µM (active),1.23 µM (active),,3.38 µM (active),4.36 µM (active),0.0863 µM (active),0.193 µM (active),0.0433 µM (active),1.22 µM (active),0.077 µM (active),inactive,,1.37 µM (active),0.0611 µM (active),inactive
[Cl][Hg][c]1ccccc1,,3.06 µM (active),,17.4 µM (active),,,,1.54 µM (active),inactive,0.486 µM (active),12.2 µM (active),inactive,inactive,,3.06 µM (active),inactive,inactive
O=C(N[C@@H]1N=C(c2ccccc2F)c2cccc3c2N(CC3)C1=O)c1cc2ccccc2[nH]1,,inactive,inactive,inactive,inactive,,12 µM (active),inactive,,inactive,inactive,10.6 µM (active),inactive,,inactive,inactive,inactive
O=c1[nH]c(Cl)c(Cl)cc1Cl,,,,inactive,,inactive,inactive,inactive,inactive,inactive,inactive,,inactive,inactive,,,
O=S1OCC2C(CO1)C1(Cl)C(Cl)=C(Cl)C2(Cl)C1(Cl)Cl (centres undefined),,68.7 µM (active),inactive,inactive,inactive,,,,,61.2 µM (active) and 68.5 µM (active),,24.4 µM (active) and inactive,inactive,,61.1 µM (active),inactive,inactive
N#Cc1c[nH]cc1-c1cccc2c1OC(F)(F)O2,,,inactive,,inactive,inactive,inactive,,12.2 µM (active),48.6 µM (active),,27.3 µM (active),inactive,,inactive,inactive,inactive
Fc1ccc(C(OCCN2CCN(CCCc3ccccc3)CC2)c2ccc(F)cc2)cc1,,,,23.9 µM (active),inactive,inactive,inactive,16.8 µM (active),,11.9 µM (active),23.7 µM (active),inactive,inactive,,,23.7 µM (active),
CC(O)C(=O)[O][Hg][c]1ccccc1 (centres undefined),,4.86 µM (active),9.77 µM (active),17.4 µM (active),,,,1.93 µM (active),inactive,1.09 µM (active),4.86 µM (active),inactive,inactive,,4.86 µM (active),inactive,inactive
CC(C)[C@@H](Nc1ccc(C(F)(F)F)cc1Cl)C(=O)OC(C#N)c1cccc(Oc2ccccc2)c1 (some centres undefined),,,,,inactive,,,inactive,inactive,inactive,inactive,7.42 µM (active),inactive,,inactive,inactive,inactive
Cc1ccn2nc(S(=O)(=O)Nc3c(F)cccc3F)nc2n1,,inactive,inactive,inactive,inactive,inactive,inactive,inactive,inactive,inactive,inactive,inactive,inactive,,inactive,inactive,inactive
COP(=S)(OC)Oc1nc(Cl)c(Cl)cc1Cl,,,inactive,inactive,inactive,inactive,inactive,inactive,inactive,,inactive,inactive,inactive,,,inactive,inactive
